This is an account of results in PubChem BioAssay (NCATS).

Inconclusive results are not listed. Where a call stands in place of a potency, no number is given. Activity calls are given as the source filed them. Calls follow the shape of the dose curve; as a rule, active = well fitted cell-killing curve with a large enough effect; inconclusive = small, poorly fitted or top-dose-only effect, or effect the other way; inactive = no such curve, though single readings can be large or run the other way.
Potency is read from the fitted curve at half-maximal effect.

The experiment is described as follows: Quantitative High-Throughput drug screen in 47 multiple myeloma cell lines against the NCATS MIPE library collection: ARP1_JJKsccF8 cell viability assay (AID 1918928; also: nearly all actives have a fitted effect of over 40% in size). To be noted: ARP1 myeloma cells viability, CellTiter-Glo ATP, 48 h; series mostly up to 45.8 µM. Summed up:
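Luminescence from CellTiter-Glo, taken after 5 min at room temperature, reports cellular ATP as viability. Cells (500 per well) had been treated 48 h at 37 °C with MIPE 4.0 compounds, scaled between DMSO and medium-only controls.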
A general note: ATP-based viability assays read luminescence as a measure of living cells.
As to `NC(=O)c1ccc(-c2nc(-c3ccc4c(c3)OCCO4)c(-c3ccccn3)[nH]2)cc1`, the Potency was 4180 nM (active).
On to `COc1ccc2c3n(c(=NC(=O)c4cccnc4)nc2c1OC)CCN3`, for which the Potency was 2640 nM (active).
In the case of `COc1ccc(CC2=NN3C([C@@H](CCc4ccccc4)[C@@H](C)O)=NC(C)C3C(=O)N2)cc1OC` (stereo partly drawn) it was “inactive”; in that of `Cc1cc([C@@H](C)Nc2ccccc2C(=O)O)c2nc(N3CCOCC3)cc(=O)n2c1`, 481 nM (active); in that of `NC(=O)C1CCCc2c1[nH]c1ccc(Cl)cc21` (stereo not drawn), “inactive”.
The value for `NC(N)=NC(=O)c1nc(Cl)c(N)nc1N` was “inactive”.
In the case of `CCOc1ccc(Cc2cc([C@@H]3O[C@H](CO)[C@@H](O)[C@H](O)[C@@H]3O)ccc2Cl)cc1` it was “inactive”; in that of `Cc1c(CN2CCN(C(=O)C(C)C)CC2)sc2c(N3CCOCC3)nc(-c3cnc(N)nc3)nc12`, 23.5 nM (active); in that of `CNC(=O)c1ccc(N2C(=S)N(c3ccc(C#N)c(C(F)(F)F)c3)C(=O)C2(C)C)cc1F`, “inactive”.
As to `Cc1ccc(N(CC2=NCCN2)c2cccc(O)c2)cc1`, the Potency is 29600 nM (active).
In the case of `Cc1c(C)c2c(c(C)c1O)CCC(C)(COc1ccc(CC3SC(=O)NC3=O)cc1)O2` (stereo not drawn) it was “inactive”.
In the case of `N#CC[C@H](C1CCCC1)n1cc(-c2ncnc3[nH]ccc23)cn1` it was “inactive”; in that of `CC(=O)Oc1ccccc1C(=O)O`, “inactive”; in that of `COc1ccccc1-c1cccc(-c2c(O)c3cc(C#N)c(Cl)cc3[nH]c2=O)c1`, “inactive”.
Turning to `CCC(C)N(C)C(=O)c1cc2ccccc2c(-c2ccccc2Cl)n1` (stereo not drawn), the Potency is 296 nM (active).
For `O=C(c1cc(Cc2n[nH]c(=O)c3ccccc23)ccc1F)N1CCN(C(=O)C2CC2)CC1`, the Potency result is “inactive”.
The value for `COc1ccc2nc(S(=O)Cc3ncc(C)c(OC)c3C)[nH]c2c1` (stereo not drawn) was “inactive”; that for `COc1cccc2cc(-c3nc(C4CCC(C(=O)O)CC4)n4ncnc(N)c34)[nH]c12` (stereo not drawn) was 662 nM (active).
